Laboratory results taken from article PMC4336329 (PLoS ONE, 2015).
About 14,000 (4.5%) of roughly 310,000 compounds showed an effect of 50% or more. Effects have a minus sign here. Shown is part of a subset that was picked to be rich in strong results.

biological target: human ether-à-go-go-related gene (hERG) potassium channel (human, UniProt Q12809); assay: primary screen, population patch clamp on CHO cells stably expressing hERG; higher = less effect of the substance
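Note: peak tail current of the secondary pulse compared with the same well before compound.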

human ether-à-go-go-related gene (hERG) potassium channel, sequence (Q12809 whole entry, looked up): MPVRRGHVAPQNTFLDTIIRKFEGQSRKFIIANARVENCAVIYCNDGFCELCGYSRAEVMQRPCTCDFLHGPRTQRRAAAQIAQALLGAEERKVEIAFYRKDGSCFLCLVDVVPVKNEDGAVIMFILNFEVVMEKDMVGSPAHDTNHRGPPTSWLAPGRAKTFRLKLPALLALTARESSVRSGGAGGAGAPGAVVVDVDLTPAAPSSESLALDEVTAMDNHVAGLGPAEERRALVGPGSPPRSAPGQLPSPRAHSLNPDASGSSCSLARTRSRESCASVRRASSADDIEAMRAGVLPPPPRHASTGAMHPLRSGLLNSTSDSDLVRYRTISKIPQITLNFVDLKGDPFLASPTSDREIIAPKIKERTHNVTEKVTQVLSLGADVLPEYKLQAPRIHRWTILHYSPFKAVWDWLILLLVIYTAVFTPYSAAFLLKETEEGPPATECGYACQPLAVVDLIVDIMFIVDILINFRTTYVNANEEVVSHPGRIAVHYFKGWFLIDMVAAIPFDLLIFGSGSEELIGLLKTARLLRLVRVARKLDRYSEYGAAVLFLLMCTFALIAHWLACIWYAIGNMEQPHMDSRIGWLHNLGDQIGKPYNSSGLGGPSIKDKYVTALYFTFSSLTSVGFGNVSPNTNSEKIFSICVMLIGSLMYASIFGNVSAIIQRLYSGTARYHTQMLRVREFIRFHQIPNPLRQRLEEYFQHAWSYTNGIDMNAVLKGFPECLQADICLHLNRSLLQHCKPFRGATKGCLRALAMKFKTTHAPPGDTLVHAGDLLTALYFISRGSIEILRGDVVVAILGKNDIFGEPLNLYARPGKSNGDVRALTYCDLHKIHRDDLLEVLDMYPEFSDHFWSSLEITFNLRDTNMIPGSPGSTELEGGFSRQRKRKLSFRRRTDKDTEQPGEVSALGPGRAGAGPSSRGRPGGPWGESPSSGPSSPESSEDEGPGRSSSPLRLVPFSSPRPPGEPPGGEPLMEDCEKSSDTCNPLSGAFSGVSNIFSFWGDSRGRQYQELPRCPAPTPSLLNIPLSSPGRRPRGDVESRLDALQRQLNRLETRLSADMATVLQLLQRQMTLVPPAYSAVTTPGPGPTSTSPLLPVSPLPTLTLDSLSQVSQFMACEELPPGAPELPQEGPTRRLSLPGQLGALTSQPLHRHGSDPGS

Compared with `CCOc1ccc(C2/C(=C(\O)c3ccc4c(c3)OCCO4)C(=O)C(=O)N2CCCN2CCOCC2)cc1OC` (stereo not shown), `COC(=O)c1cc(S(=O)(=O)NCC2CCN(CCc3ccc(OC)cc3)CC2)cn1C` is lower in “hERG current change (%, negative = inhibition) at 10uM” value: 3.69% for the first, -61.2% for the second.

Compared with `Cc1cc(S(=O)(=O)N2CCOCC2)ccc1OCC(=O)Nc1ccc(F)cc1`, `COC(=O)c1cc(S(=O)(=O)NCC2CCN(Cc3ccc(F)cc3)CC2)cn1C` is lower in “hERG current change (%, negative = inhibition) at 10uM” value: -18.9% for the first, -19.6% for the second.

Going from `COc1ccc(C2/C=C\CN(S(=O)(=O)/C=C/c3ccccc3)[C@H](Cc3ccccc3)C(=O)N2Cc2ccc(F)cc2)cc1` (stereo partly shown) to `Cc1nn(-c2ccccc2)c2c1C(c1ccc(Cl)cc1)N(c1ccccc1)C(=O)N2` (stereo not shown), the “hERG current change (%, negative = inhibition) at 10uM” value falls from 8.05% to -64.6%.

Compared with `COc1ccc(C2SCC(=O)Nc3c2c(C)nn3-c2ccccc2)cc1` (stereo not shown), `Cc1nn(-c2ccccc2)c2c1C(c1cccc([N+](=O)[O-])c1)N(c1ccccc1)C(=O)N2` (stereo not shown) is higher in “hERG current change (%, negative = inhibition) at 10uM” value: -7.35% for the first, 11.1% for the second.

First: O=C(CCCOc1ccc(Cl)cc1)Nc1cccc(C(=O)O)c1
Second: CCOc1ccc(CNC(=O)CCC(=O)n2ncc3ccc(Cl)cc32)cc1
The “hERG current change (%, negative = inhibition) at 10uM” value of the first is higher: 13% for the first, -1.82% for the second.

Going from `COc1ccc(NC(=O)c2ccc(-n3c(C)ccc3C)cc2)c(OC)c1` to `COc1ccc(C2NN=C(c3ccc(C)cc3)S2)cc1` (stereo not shown), the “hERG current change (%, negative = inhibition) at 10uM” value rises from -24.3% to 4.2%.

First: COC(=O)c1ccc(C23CC4(C2)[C@H](CN(C)[C@@H]4c2ccccc2)C3c2ccc(Cl)nc2)cc1 (stereo partly shown)
Second: O=C(Oc1ccc(/C=N/NC(=O)c2ccccc2F)cc1)c1ccccc1
The “hERG current change (%, negative = inhibition) at 10uM” value of the first is lower: -28% for the first, 10.3% for the second.

Compared with `COc1ccc(C(=O)NC2CC2)cc1OC1CCN(C/C=C/c2ccccc2)CC1`, `COc1ccccc1/C=C/CN1CCC(Oc2cc(C(=O)NC3CC3)ccc2OC)CC1` is higher in “hERG current change (%, negative = inhibition) at 10uM” value: -79.9% for the first, -76.5% for the second.

First: COc1cc(C(=O)N2CCN(C/C=C/c3ccccc3)CC2)cc(OC)c1C
Second: COc1cc(C(=O)N2CCN(C/C=C/c3ccccc3)CC2)cc(OC)c1OC
The “hERG current change (%, negative = inhibition) at 10uM” value of the first is higher: -30.2% for the first, -35% for the second.

Going from `CCOC(=O)c1[nH]c2ccc(OCC)cc2c1NC(=O)CN1CCC2(CC1)OCCO2` to `COC(=O)c1cc(S(=O)(=O)NCC2CCN(CCc3ccc(OC)cc3)CC2)c[nH]1`, the “hERG current change (%, negative = inhibition) at 10uM” value falls from -25.7% to -67%.

First: Cc1ccsc1CNn1cnnc1SCc1ccc(Cl)cc1
Second: COC(=O)c1ccc(CSc2nnc(NC(=O)C3CC(=O)N(Cc4ccc(C)cc4)C3)s2)cc1 (stereo not shown)
The “hERG current change (%, negative = inhibition) at 10uM” value of the first is higher: 13% for the first, 8.78% for the second.

Compared with `O=C(CSc1nnc(-c2cnccn2)n1Cc1ccco1)c1ccc2ccccc2c1`, `O=C(c1ccncc1)N(Cc1ccco1)Cc1cc2ccccc2[nH]c1=O` is lower in “hERG current change (%, negative = inhibition) at 10uM” value: -15.4% for the first, -43.5% for the second.

Compared with `COC(=O)c1cc(S(=O)(=O)NCC2CCN(Cc3cccc(F)c3)CC2)cn1C`, `COC(=O)c1cc(S(=O)(=O)NCC2CCN(Cc3ccc(Cl)cc3)CC2)cn1C` is higher in “hERG current change (%, negative = inhibition) at 10uM” value: -18.5% for the first, -17% for the second.

Compared with `COC(=O)c1cc(S(=O)(=O)NCc2ccc(Br)cc2)c[nH]1`, `COC(=O)c1cc(S(=O)(=O)NCc2cccs2)c[nH]1` is higher in “hERG current change (%, negative = inhibition) at 10uM” value: -16.1% for the first, 19.1% for the second.

Compared with `COC(=O)c1cc(S(=O)(=O)NCCc2ccccc2)c[nH]1`, `COC(=O)c1cc(S(=O)(=O)NCC2CCN(CCc3cccs3)CC2)c[nH]1` is lower in “hERG current change (%, negative = inhibition) at 10uM” value: 5.93% for the first, -51.1% for the second.

First: COC(=O)c1cc(S(=O)(=O)NCC2CCN(Cc3cc(C)ccc3C)CC2)cn1C
Second: COC(=O)c1cc(S(=O)(=O)NCC2CCN(Cc3ccc(C)cc3)CC2)cn1C
The “hERG current change (%, negative = inhibition) at 10uM” value of the first is higher: -27.5% for the first, -52% for the second.

Going from `COC(=O)c1cc(S(=O)(=O)NCC2CCN(CCc3cccs3)CC2)cn1C` to `Cc1noc(C)c1C(=O)NCCc1ccc(S(N)(=O)=O)cc1`, the “hERG current change (%, negative = inhibition) at 10uM” value rises from -49.6% to -23.7%.

Going from `COC(=O)c1sc(SC)c2c1CC(C)(C)C/C2=N/O` to `COC(=O)/C=C1/SC(=NC(=O)c2ccc(Cl)cc2)NC1=O`, the “hERG current change (%, negative = inhibition) at 10uM” value rises from 10.6% to 26.7%.

Compared with `O=c1[nH]c(=O)n(-c2ccc(F)cc2)c(O)c1/C=C1\C=Nc2ccccc21`, `Fc1ccc(CN2CC[C@H]3C=CCc4cccc(c43)C2)cc1` is lower in “hERG current change (%, negative = inhibition) at 10uM” value: 6.63% for the first, -30.2% for the second.

Compared with `O=C(N/N=C/c1cc([N+](=O)[O-])ccc1O)c1cc(-c2ccccc2)nc2ccccc12`, `COc1ccc2c(CC(=O)OCC(=O)Nc3ccccc3[N+](=O)[O-])coc2c1` is higher in “hERG current change (%, negative = inhibition) at 10uM” value: 12.3% for the first, 19.4% for the second.

Compared with `CCOC(=O)C1C(c2cccc(F)c2)NC(=S)NC1(O)C(F)(F)F` (stereo not shown), `CC1CC1C(=O)OCC(=O)NC(=O)c1ccccc1` (stereo not shown) is higher in “hERG current change (%, negative = inhibition) at 10uM” value: -14.4% for the first, 6.93% for the second.

Going from `CCOCC(O)CSCc1ccc(Cl)cc1` (stereo not shown) to `Cc1ccc(CN2CC[C@H]3C=CCc4cccc(c43)C2)cc1`, the “hERG current change (%, negative = inhibition) at 10uM” value falls from 1.1% to -22.1%.

Compared with `C1=C[C@@H]2CCN(Cc3ccccc3)Cc3cccc(c32)C1`, `c1ccc(CCCCN2CCN=C2Nc2ccccc2)cc1` is higher in “hERG current change (%, negative = inhibition) at 10uM” value: -50.6% for the first, -42% for the second.

First: CN(C)c1ccc(P(=O)(OC2CCCCC2)C(O)c2ccncc2)cc1 (stereo not shown)
Second: c1ccc(NC2=NCCN2CCC2CCCC2)cc1
The “hERG current change (%, negative = inhibition) at 10uM” value of the first is higher: 11.2% for the first, -24% for the second.

Compared with `CC(C)(C)C(=O)NC1CCN(C(=O)N2CCCC2)CC1`, `c1ccc(NC2=NCCN2CCCC2CCCCC2)cc1` is lower in “hERG current change (%, negative = inhibition) at 10uM” value: 10.2% for the first, -47.6% for the second.

Going from `CCCCCCCN1CCN=C1Nc1ccccc1` to `CCCCN1CCN=C1Nc1ccccc1`, the “hERG current change (%, negative = inhibition) at 10uM” value rises from -58% to 15.2%.

First: c1ccc(NC2=NCCN2CCCC2CCCC2)cc1
Second: COC(=O)/C=C1/SC(=NC(=O)c2ccccc2)NC1=O
The “hERG current change (%, negative = inhibition) at 10uM” value of the first is lower: -53.4% for the first, -13.9% for the second.

With `COC(=O)/C=C1\SC(=NC(=O)c2cccc(Cl)c2)NC1=O` the “hERG current change (%, negative = inhibition) at 10uM” value was -79.5%.
